This passage reports inhibition results from ChEMBL document CHEMBL5606460, “ASAP - DENV-2 NS2B-NS3 protease fluorescence single point” (2024).

For this experiment, the target named is Genome polyprotein (dengue virus type 2) (UniProt P29990).

Screen size: about 2,000 compounds; about 110 (5.5%) showed an effect of 50% or more. The entries come from a sample that favours strong results as a whole.

As for `NCCC(=O)Nc1cccc2cccnc12`, the inhibition runs as follows: (Thailand/16681/1984, Concentration 49.95 uM, Number of replicates 2.0, Standard deviation 1.674842930068702 %) -9.45%; (Thailand/16681/1984, Concentration 99.9 uM, Number of replicates 2.0, Standard deviation 2.956474982493684 %) -7.49%.

As for `O=C(Nc1cccc2cccnc12)C1CCNCC1`, the inhibition reads like this: (Thailand/16681/1984, Concentration 49.95 uM, Number of replicates 2.0, Standard deviation 0.4211783883506398 %) -0.871%; (Thailand/16681/1984, Concentration 99.9 uM, Number of replicates 2.0, Standard deviation 1.2273405052219766 %) 51.5%.

As for `Nc1nccc2cc(Br)ccc12`, the inhibition by setting is: (Thailand/16681/1984, Concentration 49.95 uM, Number of replicates 2.0, Standard deviation 5.1898726049351325 %) -2.94%; (Thailand/16681/1984, Concentration 99.9 uM, Number of replicates 2.0, Standard deviation 6.552121336877266 %) -2.95%.

For `COc1ccc(Cl)c2sc(NC(=O)c3ccccc3NS(=O)(=O)c3ccc(Cl)cc3)nc12`, the inhibition (Thailand/16681/1984, Concentration 198.0 uM, Number of replicates 2.0, Standard deviation 9.166560145189157 %) amounted to 8.28%.

For the compound `CC(C)Nc1nc2ccc(C(=O)Nc3nnc4cccnn34)cc2[nH]1`, the inhibition runs as follows: (Thailand/16681/1984, Concentration 49.5 uM, Number of replicates 2.0, Standard deviation 0.47864102228875616 %) -2.54%; (Thailand/16681/1984, Concentration 99.01 uM, Number of replicates 2.0, Standard deviation 0.9476878624230379 %) -0.35%; (Thailand/16681/1984, Concentration 198.0 uM, Number of replicates 2.0, Standard deviation 0.5058242222917364 %) 4.68%.

Take `Cc1cc(CO)c2cccc(Cc3cccc(NC(=O)CNC4CC4)c3)c2n1`: the inhibition is 0.182% (Thailand/16681/1984, Concentration 49.95 uM, Number of replicates 2.0, Standard deviation 1.5245757174015988 %) and 7.46% (Thailand/16681/1984, Concentration 99.9 uM, Number of replicates 2.0, Standard deviation 1.8285218036822166 %).

Regarding `Cc1cc(CO)c2cccc(Cc3cccc(NC(=O)CCC4CCNCC4)c3)c2n1`, the inhibition is, setting by setting: (Thailand/16681/1984, Concentration 49.95 uM, Number of replicates 2.0, Standard deviation 1.9905342893580933 %) 36.1%; (Thailand/16681/1984, Concentration 99.9 uM, Number of replicates 2.0, Standard deviation 0.13016565259146895 %) 90.2%.

In the case of `Cc1cc(CO)c2cccc(Cc3ccccc3NC(=O)Cc3c(C)c4c(=O)[nH]n(C)c4[nH]c3=O)c2n1`, the inhibition is, setting by setting: (Thailand/16681/1984, Concentration 49.95 uM, Number of replicates 2.0, Standard deviation 2.5458058686723866 %) 22.5%; (Thailand/16681/1984, Concentration 99.9 uM, Number of replicates 2.0, Standard deviation 1.6741240734205003 %) 45.5%.

As to `Cc1cc(CO)c2cccc(NC(=O)CCC3CCNCC3)c2n1`, the inhibition was 99.7% (Thailand/16681/1984, Concentration 49.95 uM, Number of replicates 2.0, Standard deviation 0.01891415691253689 %) and 99.6% (Thailand/16681/1984, Concentration 99.9 uM, Number of replicates 2.0, Standard deviation 0.03175377284289565 %).

For `Cc1cc(CO)c2cccc(Cc3cccc(NC(=O)Cc4c(C)c5c(=O)[nH]n(C)c5[nH]c4=O)c3)c2n1`, the inhibition runs as follows: (Thailand/16681/1984, Concentration 49.95 uM, Number of replicates 2.0, Standard deviation 0.9721935995806666 %) 38.4%; (Thailand/16681/1984, Concentration 99.9 uM, Number of replicates 2.0, Standard deviation 1.6660426680996274 %) 65.6%.

In the case of `Cc1cc(CO)c2cccc(NCC3CCNCC3)c2n1`, the inhibition was -6.22% (Thailand/16681/1984, Concentration 49.95 uM, Number of replicates 2.0, Standard deviation 0.8313641199663653 %) and 0.772% (Thailand/16681/1984, Concentration 99.9 uM, Number of replicates 2.0, Standard deviation 1.3048073716258033 %).

Turning to `Cc1cc(CO)c2cccc(NC(=O)CC3CCNCC3)c2n1`, the inhibition is, setting by setting: (Thailand/16681/1984, Concentration 49.95 uM, Number of replicates 2.0, Standard deviation 2.142909982415651 %) 8.3%; (Thailand/16681/1984, Concentration 99.9 uM, Number of replicates 2.0, Standard deviation 0.2007188026491294 %) 53.9%.

With `Cc1cc(CO)c2cccc(Cc3ccccc3NC(=O)CCC3CCNCC3)c2n1`, the inhibition runs as follows: (Thailand/16681/1984, Concentration 49.95 uM, Number of replicates 2.0, Standard deviation 0.7055143046624119 %) -4.33%; (Thailand/16681/1984, Concentration 99.9 uM, Number of replicates 2.0, Standard deviation 1.236554143481246 %) 6.21%.

On to `Cc1cc(CO)c2cccc(Cc3cccc(NC(=O)C[C@H]4CCCN4)c3)c2n1`, for which the inhibition is, setting by setting: (Thailand/16681/1984, Concentration 49.95 uM, Number of replicates 2.0, Standard deviation 0.1263380443971036 %) -4.58%; (Thailand/16681/1984, Concentration 99.9 uM, Number of replicates 2.0, Standard deviation 0.8674748654209231 %) -4.17%.

On to `Cc1cc(CO)c2cccc(NC(=O)C[C@H]3CCCN3)c2n1`, for which the inhibition by setting is: (Thailand/16681/1984, Concentration 49.95 uM, Number of replicates 2.0, Standard deviation 1.87682580099837 %) 7.72%; (Thailand/16681/1984, Concentration 99.9 uM, Number of replicates 2.0, Standard deviation 2.520000533440925 %) 13.9%.

With `Cc1cc(CO)c2cccc(NC(=O)Cc3c(C)c4c(=O)[nH]n(C)c4[nH]c3=O)c2n1`, the inhibition came out at 17.7% (Thailand/16681/1984, Concentration 49.95 uM, Number of replicates 2.0, Standard deviation 1.6565788461475972 %) and 32.2% (Thailand/16681/1984, Concentration 99.9 uM, Number of replicates 2.0, Standard deviation 1.9416844060600267 %).

With `Cc1cc(CO)c2cccc(NC(=O)CC3CNC3)c2n1`, the inhibition (Thailand/16681/1984, Concentration 49.95 uM, Number of replicates 2.0, Standard deviation 1.3762045228616064 %) is 7.76% and the inhibition (Thailand/16681/1984, Concentration 99.9 uM, Number of replicates 2.0, Standard deviation 1.6376626661863318 %) turned out to be 14.8%.

Consider `Cc1cc(N)c2cccc(Br)c2n1`, for which the inhibition (Thailand/16681/1984, Concentration 49.95 uM, Number of replicates 2.0, Standard deviation 5.849609152234285 %) is -8.02% and the inhibition (Thailand/16681/1984, Concentration 99.9 uM, Number of replicates 2.0, Standard deviation 5.75747614138947 %) is -7.97%.

Turning to `Cc1cc(CO)c2cccc(Cc3ccccc3NC(=O)Cc3c[nH]c4ccccc34)c2n1`, the inhibition reads like this: (Thailand/16681/1984, Concentration 49.95 uM, Number of replicates 2.0, Standard deviation 1.1797806526631314 %) 5.6%; (Thailand/16681/1984, Concentration 99.9 uM, Number of replicates 2.0, Standard deviation 0.9471475819719768 %) 13.1%.

Turning to `CNC(=O)c1cc(Cl)ccc1NS(=O)(=O)c1cc(Cl)cc(C(=O)NC)c1OC`, the inhibition is -1.24% (Thailand/16681/1984, Concentration 49.5 uM, Number of replicates 2.0, Standard deviation 3.5107220562143744 %); 1.93% (Thailand/16681/1984, Concentration 99.01 uM, Number of replicates 2.0, Standard deviation 4.644293157051252 %); 8.2% (Thailand/16681/1984, Concentration 198.0 uM, Number of replicates 2.0, Standard deviation 3.3165321375743706 %).

With `O=Cc1ccc(N2CCC(C(=O)Nc3ccc(F)cc3C(F)(F)F)CC2)cc1`, the inhibition (Thailand/16681/1984, Concentration 25.0 uM, Number of replicates 1.0) came out at 12.5%.

Take `O=C(O)c1cnn(C2CCN(C(=O)c3ccnc4[nH]cnc34)CC2)c1`: the inhibition is, setting by setting: (Thailand/16681/1984, Concentration 49.5 uM, Number of replicates 2.0, Standard deviation 1.214191700010942 %) -2.48%; (Thailand/16681/1984, Concentration 99.01 uM, Number of replicates 2.0, Standard deviation 1.7130868961137902 %) -2.88%; (Thailand/16681/1984, Concentration 198.0 uM, Number of replicates 2.0, Standard deviation 1.3863533153956358 %) -2.86%.

For the compound `COc1ccccc1OCCn1cc(C2CCNCC2)c(C)n1`, the inhibition reads like this: (Thailand/16681/1984, Concentration 49.5 uM, Number of replicates 2.0, Standard deviation 0.4008605306484476 %) -1.35%; (Thailand/16681/1984, Concentration 99.01 uM, Number of replicates 2.0, Standard deviation 0.8515456477601485 %) 0.612%; (Thailand/16681/1984, Concentration 198.0 uM, Number of replicates 2.0, Standard deviation 0.3007587308619815 %) 2.21%.

Broadly, the inhibition is the drop in the measured response relative to a control, in per cent.
